Measured values: ChEMBL document CHEMBL3433997, “St. Jude Leishmania screening dataset” (2016)

molecular target: Solute carrier family 2, facilitated glucose transporter member 1 (Homo sapiens) (UniProt P11166); assay: ST_JUDE_LEISH: Cytotoxicity at 2uM final concentration against transgenic Leishmania Mexicana promastigotes LmGLUT1 that are glucose transport deficient and complemented with the human glucose transporter GLUT1. Activity is measured by DNA content using SYBR green in vitro; format: functional
Sequence (P11166 whole entry): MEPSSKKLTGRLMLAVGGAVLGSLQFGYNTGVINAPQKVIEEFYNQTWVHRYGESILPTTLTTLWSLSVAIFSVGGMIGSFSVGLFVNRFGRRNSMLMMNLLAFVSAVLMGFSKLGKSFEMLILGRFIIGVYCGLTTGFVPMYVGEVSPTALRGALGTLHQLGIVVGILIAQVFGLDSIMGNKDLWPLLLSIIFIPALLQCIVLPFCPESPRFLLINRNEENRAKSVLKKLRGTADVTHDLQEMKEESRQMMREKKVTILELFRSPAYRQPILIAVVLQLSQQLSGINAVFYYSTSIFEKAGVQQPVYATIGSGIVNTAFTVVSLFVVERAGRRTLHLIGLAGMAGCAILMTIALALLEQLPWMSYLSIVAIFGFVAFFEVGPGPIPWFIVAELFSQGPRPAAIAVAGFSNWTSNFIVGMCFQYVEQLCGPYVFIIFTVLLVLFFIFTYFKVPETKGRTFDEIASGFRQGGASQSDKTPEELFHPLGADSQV

| SMILES | inhibition [%] |
| --- | --- |
| CN(C)CCCNC(=O)c1ccccc1Sc1ccccc1C#N | 0.79 |
| COc1ccc(NC(=O)/C=C/c2ccccc2Cl)cc1OCCN1CCC(NC2CC2)CC1 | 8.25 |
| COc1ccccc1C(=O)N1CCN(Cc2cccs2)CC1 | 7.76 |
| O=C(/C=C/c1ccc(Cl)c(Cl)c1)NCCCCCN1CCC(NC(=O)Nc2ccc3c(c2)OCO3)CC1 | 0.33 |
| Fc1ccc2[nH]c(-c3ccc(-c4ccc(CN5CCC(CCN6CCCCC6)CC5)cc4)cc3)nc2c1 | 7.35 |
| CC(C)c1cc(Oc2c(I)cc(CCNC(=N)N)cc2I)ccc1O | -0.6 |
| CC1=C(C(=O)Nc2cc3cn[nH]c3cc2F)C(c2cccc(NS(C)(=O)=O)c2)CC(=O)N1 (centres undefined) | 2.54 |
| COc1ccccc1-c1csc(C(=O)NCC2CCN(Cc3ccc(C(C)(C)C)cc3)C2)c1 (centres undefined) | 1.44 |
| Nc1nc(N)c2c(ccc3c2ccn3CCCC2CCCNC2)n1 (centres undefined) | 0.22 |
| CC(=O)Nc1cccc(C(=O)Nc2ccc(-c3ccc(-c4nc5cccc(C)c5[nH]4)s3)cc2)c1 | -0.38 |
| Brc1ccsc1-c1nc(NCCC(c2ccccc2)c2ccccc2)no1 | -0.74 |
| CC(C)(C)OC(=O)N1CCC(C2CCN(C(=O)OC(C)(C)C)CC2)CC1 | -2.91 |
| COc1cc(Nc2nccc(N3CCC(NS(=O)(=O)c4ccc(NC(C)=O)cc4)CC3)n2)cc(OC)c1OC | -1.13 |
| OC(c1nnc(S)n1-c1ccccc1)C(O)c1nnc(S)n1-c1ccccc1 (centres undefined) | 10.1 |
| Cc1ccc(NC(=O)c2ccc3ncccc3c2)cc1OC1CCN(Cc2ccsc2)C1 (centres undefined) | 3.87 |
| CCCCN(CCCC)CCNC(=O)c1cccc(NC(=O)N2CCc3cc(SC)c(C(F)(F)F)cc32)c1 | 3.07 |
| COc1cc(Cc2cnc(N)nc2N)cc(OCCCCCCC(=O)O)c1OC | 0.12 |
| Cc1cc(-c2ccc3c(c2)CC[C@@H](N[C@@H](C)c2ccccc2)C3)cnc1N | 4.92 |
| Cc1cc2c(cc1C(F)(F)F)N(C(=O)Nc1cnc(OCCN(C)C)c(C(F)(F)F)c1)CC2 | 7.92 |
| Cc1ccc(C(=O)Cn2nc(-c3ccc(C)c(S(=O)(=O)N4CCCCC4)c3)ccc2=O)cc1 | 8.67 |
| CS(=O)(=O)c1ccc(CCNCc2ccc(-c3ccc(CN(C(=O)c4ccc(Cl)nc4)C4CCN(Cc5ccccc5)CC4)cc3)nc2)cc1 | 4.37 |
| CN(c1ncc(-c2cccc(CNCc3ccccc3O)c2)cn1)C1CCCCC1 | -1.25 |
| Cc1nc(-c2ccc(C(F)(F)F)cn2)sc1C(=O)N1CCc2cc3nccc(N4CCN5CCC[C@H]5C4)c3cc21 | 7.49 |
| CCN(CCCN1CCCCC1)c1cc(C)nc(Nc2ccc3c(c2)CCC3)n1 | -1.26 |
